Assay results taken from the supplement of paper PMC6555819.

Legend:
Test in all cases: PBM binding z-score (relative to random genomic background probes); higher = stronger binding; sequences stand for … in GC…GCGATTGACAGCGTAGAATGAAGG
[1] = tested on: FXR:RXRa (NR concentration 270 nM, RXRa partner concentration 90 nM)
Procedure, shortened: (§1)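 Binding z-scores take random background probes as their reference. They come from custom Agilent 4×180K protein-binding microarrays incubated 1 h with ligand-free nuclear receptor dimers, with antibodies against each partner (one per run) detecting binding. Scanned fluorescence was regression-normalized.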

[2] = tested on: LXRa:RXRa (NR concentration 270 nM, RXRa partner concentration 90 nM)
Procedure, shortened: as §1

[3] = tested on: LXRa homodimer (NR concentration 270 nM)
Procedure, shortened: as §1

[4] = tested on: LXRb:RXRa (NR concentration 270 nM, RXRa partner concentration 90 nM)
Procedure, shortened: as §1

[5] = tested on: LXRb homodimer (NR concentration 270 nM)
Procedure, shortened: as §1

[6] = tested on: PPARa:RXRa (NR concentration 270 nM, RXRa partner concentration 90 nM)
Procedure, shortened: as §1

[7] = tested on: PPARg:RXRa (NR concentration 180 nM, RXRa partner concentration 90 nM)
Procedure, shortened: as §1

[8] = tested on: PPARg:RXRa 270nM:90nM, anti-RXR (NR concentration 270 nM, RXRa partner concentration 90 nM)
Procedure, shortened: as §1

[9] = tested on: PPARg:RXRa 30nM:10nM, anti-RXR (NR concentration 30 nM, RXRa partner concentration 10 nM)
Procedure, shortened: as §1

[10] = tested on: PPARg:RXRa 90nM:30nM, anti-RXR (NR concentration 90 nM, RXRa partner concentration 30 nM)
Procedure, shortened: as §1

[11] = tested on: PPARg:RXRa DBDmut IVT, anti-RXR (DBD mutation: RXRa K156A/R161A, NR concentration 270 nM, RXRa partner concentration 90 nM)
Procedure, shortened: as §1

[12] = tested on: PPARg:RXRa IVT, anti-PPARg (NR concentration 270 nM, RXRa partner concentration 90 nM)
Procedure, shortened: as §1

[13] = tested on: PPARg DBDmut:RXRa IVT, anti-PPARg (DBD mutation: PPARg1 K132A/R137A, NR concentration 270 nM, RXRa partner concentration 90 nM)
Procedure, shortened: as §1

[14] = tested on: PPARg DBDmut IVT, anti-PPARg (DBD mutation: PPARg1 K132A/R137A, NR concentration 270 nM)
Procedure, shortened: as §1

[15] = tested on: PPARg homodimer (NR concentration 180 nM)
Procedure, shortened: as §1

[16] = tested on: PXR:RXRa (NR concentration 270 nM, RXRa partner concentration 90 nM)
Procedure, shortened: as §1

[17] = tested on: PXR homodimer (NR concentration 270 nM)
Procedure, shortened: as §1

[18] = tested on: RARa:RXR (NR concentration 270 nM, RXRa partner concentration 90 nM)
Procedure, shortened: as §1

[19] = tested on: RARa homodimer (NR concentration 270 nM)
Procedure, shortened: as §1

[20] = tested on: RARb:RXRa (NR concentration 270 nM, RXRa partner concentration 90 nM)
Procedure, shortened: as §1

Row | Sequence | PBM binding z-score [1] | PBM binding z-score [2] | PBM binding z-score [3] | PBM binding z-score [4] | PBM binding z-score [5] | PBM binding z-score [6] | PBM binding z-score [7] | PBM binding z-score [8] | PBM binding z-score [9] | PBM binding z-score [10] | PBM binding z-score [11] | PBM binding z-score [12] | PBM binding z-score [13] | PBM binding z-score [14] | PBM binding z-score [15] | PBM binding z-score [16] | PBM binding z-score [17] | PBM binding z-score [18] | PBM binding z-score [19] | PBM binding z-score [20]
1 | TAGCCTAGGTCATGGGCCAGTATTCCACGCGAAC | 4.39 | 3.5 | 0.0514 | 2.3 | -0.499 | 4.12 | 3.67 | 3.49 | 1.17 | 2.47 | 1.55 | 3.11 | 0.483 | -0.959 | 1.79 | 1.75 | -0.956 | 2.95 | -0.638 | 3.78
2 | CGTCCAAGGCCATAGGAGGTCAGTGAAGACAGAT | 2.46 | 3.14 | 0.814 | 1.69 | -0.756 | 2.21 | 0.688 | 0.571 | -0.185 | 0.133 | 0.496 | 1.69 | -0.275 | -0.658 | 0.925 | 3.03 | 1.16 | 2 | -0.0451 | 2.9
3 | TCTCGGAGGACACGAAGGTCAGGGCTTTCCAGAG | 1.55 | 1.29 | 0.139 | 1.17 | -0.91 | 2.13 | 0.576 | 1.75 | 2.15 | 1.9 | 1.37 | 0.884 | -0.402 | -1.18 | 1.07 | 1.89 | 0.452 | 2.52 | -0.205 | 3.48
4 | GATACAGGGTCAAGGCCATAGTACGCGTATTGAT | 6.45 | 4.12 | 0.059 | 3.75 | 0.018 | 5.51 | 6.08 | 5.45 | 2.63 | 4.43 | 2.5 | 4.05 | 0.702 | -0.195 | 1.64 | 3.94 | 0.404 | 4.65 | 0.823 | 4.41
5 | CCGACTGTGGCAAGGTTACCATAACGCACAGCCA | 0.166 | 0.546 | -0.172 | 0.46 | -0.922 | 1.07 | 1.1 | 0.984 | -0.132 | 0.352 | 1.15 | 0.507 | -0.345 | -0.505 | 0.63 | 0.176 | 0.241 | 0.594 | 0.511 | 0.885
6 | CGAACTAGGTCATCGACAGGACAGTGAATAGTAA | 3.83 | 2.6 | 0.8 | 2.02 | -0.0443 | 4.87 | 8.03 | 6.6 | 3.86 | 5.7 | 8.14 | 8.42 | 4.29 | 4.27 | 2.79 | 1.76 | 0.984 | 2.53 | 2.3 | 3.88
7 | CTCGAAAGGCCGTGCTCAGGTGAGTATACCAAAC | -0.251 | -0.522 | -0.406 | -0.298 | -0.835 | -0.342 | -0.381 | -0.723 | -0.648 | -0.958 | -0.523 | -0.175 | -0.959 | -0.325 | -1.11 | -0.568 | -0.631 | -0.118 | -0.796 | 1.05
8 | CCGACTGGGGCAGAAAGGGTACCATACCATCCGG | -0.642 | -0.505 | -0.574 | -0.581 | -1.48 | 0.209 | 0.831 | 0.193 | -0.692 | 0.0495 | 0.57 | 0.77 | -0.394 | -1.37 | -0.287 | -0.615 | -0.768 | -0.429 | -0.298 | 0.605
9 | AGACCGAGGGCAATGAGTTGATAGCACGGGTGGC | -0.192 | -0.0854 | -0.495 | -0.427 | -0.95 | 0.375 | 0.499 | -0.467 | -0.824 | -0.435 | 0.184 | 0.251 | -0.826 | -1.67 | -1.05 | 1.23 | 5.21 | -0.109 | -0.589 | 1.79
10 | TCTGCTAGGTCAACGATGCTCAGCTAATCTGCTA | 2.94 | 1.88 | -0.569 | 1.22 | -0.547 | 3.02 | 2.04 | 2.92 | 1.7 | 2.32 | 4 | 3.88 | 0.146 | -0.121 | -0.00894 | 0.886 | -1.03 | 1.69 | -0.557 | 3.82
11 | GCTAGTTGGTCACTAAAAGGTCACACACCGGTCG | 3.49 | 4.28 | 4.38 | 4.27 | 0.864 | 4.44 | 2 | 3.69 | 0.993 | 2.6 | 1.75 | 3.25 | -0.266 | -0.384 | 4.15 | 5.01 | 1.59 | 5.91 | 1.48 | 4.49
12 | ACTAGCAGGCCAAGTTTGGGTCACTCATACAAAG | 0.242 | 0.317 | -0.104 | 0.786 | -0.557 | 1.28 | 0.573 | 0.501 | -0.211 | -0.146 | 1.29 | 1.09 | -0.419 | -0.428 | 0.652 | 0.707 | -0.211 | 1.55 | -0.601 | 1.53
13 | ATACCAAGGTGATCGTGAGGTGGTTGATACTAAC | 0.375 | 0.57 | 0.0365 | -0.0432 | 0.00305 | 0.168 | 0.411 | 0.0619 | 0.226 | 0.142 | 0.119 | 0.996 | 0.272 | 0.15 | 0.0507 | 0.417 | 0.167 | 0.474 | 0.144 | 0.774
14 | CCTAGTTGGTTAGGAGGTCACACACCGGATATGA | 3.07 | 3.38 | 2.02 | 3.21 | 0.635 | 4.02 | 2.54 | 3.3 | 1.25 | 2.81 | 1.46 | 3.63 | 0.832 | 1.05 | 4.26 | 4.03 | 1.84 | 4.45 | 1.79 | 3.42
